{
  "source": "PubChem BioAssay AID651820",
  "about": "(National Center for Advancing Translational Sciences (NCATS), 2012)",
  "note": "Screen size: about 340,000 compounds; about 12,000 (3.5%) were called active. Inconclusive results (about 18%) are left out. This is one part of a sample in which actives are shown more often than they occur. A number with no mark means an inactive call. Calls follow the shape of the dose curve; as a rule, active = well fitted inhibition curve with a large enough effect; inconclusive = small, poorly fitted or top-dose-only effect, or another doubt; inactive = no such curve, though single readings can be large or run the other way.",
  "data": [
    {"assay": "qHTS Assay for Inhibitors of Hepatitis C Virus (HCV); also: potency is read from the fitted curve at half-maximal effect; as to activity change, negative = inhibition: % is scaled to controls: 0 for no effect and ±100 for the full control effect", "details": "Huh7.5.1 HCVcc-Cre infection, luciferase reporter, 44 h; series mostly up to 41.8 µM; activity change, negative = inhibition: at the top concentration", "procedure,_shortened": "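Seed cells (1,000/well) for 4 h; treat with compound and infect with HCVcc-Cre, moi about 0.5. Incubate 44 h, then detect luciferase activity.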", "values": [
      {"compound": "C[C@]12c3[nH]c4ccc(Cl)cc4c3CCN1C(=O)[C@@H](CC(=O)NCCCn1ccnc1)C[C@@H]2C(=O)N1CCOCC1", "activity change, negative = inhibition": "-1.63%"},
      {"compound": "COc1ccccc1NC(=O)N(O)C1(C#N)CCCCC1", "activity change, negative = inhibition": "16.3%"},
      {"compound": "CCc1ccc(-n2c(SCc3cc(=O)n4cc(Br)ccc4n3)nc3[nH]ncc3c2=O)cc1", "Potency": "10 µM (active)"},
      {"compound": "COc1ccccc1NC(=O)CSc1nc2sc3c(c2c(=O)n1-c1ccccc1)CCN(C)C3", "activity change, negative = inhibition": "-9.03%"},
      {"compound": "CC(CN1CCOCC1)OC(=O)c1ccc(Cl)cc1Cl", "note": "(stereo not given)", "activity change, negative = inhibition": "17.4%"},
      {"compound": "O=C(COc1ccc(Br)cc1F)NCC1(N2CCCCC2)CCCCC1", "activity change, negative = inhibition": "-7.28%"},
      {"compound": "CCOc1ccc(Br)cc1S(=O)(=O)N1CCC(C(=O)O)CC1", "activity change, negative = inhibition": "7.38%"},
      {"compound": "COC(=O)c1ccc(-c2c(-c3ccccc3)ncc3cc(OC)c(OC)cc23)cc1", "activity change, negative = inhibition": "-3.02%"},
      {"compound": "C(#CCN1CCOCC1)CCCN1CCOCC1", "activity change, negative = inhibition": "2.92%"},
      {"compound": "CCN(C(=O)COC(=O)c1sccc1C)c1c(N)n(Cc2ccccc2)c(=O)[nH]c1=O", "activity change, negative = inhibition": "-7.3%"},
      {"compound": "CC(=O)Nc1ccc(-c2csc(NC=C3C(=O)OC(C)(C)OC3=O)n2)cc1", "activity change, negative = inhibition": "-9.72%"},
      {"compound": "CC(C)CN(C(=O)COC(=O)c1ccc2ccccc2c1)c1c(N)n(Cc2ccccc2)c(=O)[nH]c1=O", "activity change, negative = inhibition": "-2.77%"},
      {"compound": "Cc1cccc(Nc2nc(-c3ccccc3)cs2)n1", "activity change, negative = inhibition": "-8.65%"},
      {"compound": "O=C(CCC(=O)c1cccs1)Nc1nc2ccccc2s1", "activity change, negative = inhibition": "-15%"},
      {"compound": "Cc1cccc(C)c1OC(=O)CSc1nnc(-c2ccccc2)o1", "activity change, negative = inhibition": "-4.66%"},
      {"compound": "CCN(CC)CCNc1nc(-c2ccc(OC(F)F)cc2)c(C)s1", "Potency": "17.8 µM (active)"},
      {"compound": "O=C(NCCN1CCOCC1)c1cc(-c2cccs2)nc2ccccc12", "activity change, negative = inhibition": "12.8%"},
      {"compound": "C=CCOc1cccc(C2C(C(=O)c3ccc(C)o3)=C(O)C(=O)N2c2nnc(C)s2)c1", "note": "(stereo not given)", "activity change, negative = inhibition": "3.6%"},
      {"compound": "CC(Sc1nnc(-c2cccs2)n1C1CC1)C(=O)NCC1CCCO1", "note": "(stereo not given)", "activity change, negative = inhibition": "20.4%"},
      {"compound": "Cc1n[nH]c(=O)c2c(NC(=O)CSc3cc(Cl)ccc3Cl)oc(C)c12", "activity change, negative = inhibition": "2.48%"},
      {"compound": "CCCCn1c(SCC(=O)N2CCCC2=O)nc2cc(S(N)(=O)=O)ccc21", "activity change, negative = inhibition": "14.2%"},
      {"compound": "CCNC(=O)c1c(O)c2cccc3c2n(c1=O)CC3", "activity change, negative = inhibition": "11.3%"},
      {"compound": "N#Cc1c(-c2ccccc2)nc(SCc2cccc(C(F)(F)F)c2)[nH]c1=O", "activity change, negative = inhibition": "-2.24%"},
      {"compound": "O=C(c1cc2cc(F)ccc2[nH]1)N1CCN(c2ccc(F)cc2)CC1", "activity change, negative = inhibition": "-3.92%"},
      {"compound": "O=C1CCCN2N=C(SCC(=O)Nc3ccc(Br)cc3)SC2=N1", "activity change, negative = inhibition": "2.91%"},
      {"compound": "Cc1cc2oc(=O)cc(-c3ccccc3)c2c(C)c1-c1ccc(OC(F)(F)F)cc1", "activity change, negative = inhibition": "-14.5% [at 8.37 µM]"},
      {"compound": "CSc1ncnc2sc(C)c(C)c12", "activity change, negative = inhibition": "-8.32%"},
      {"compound": "CC1(C)Cc2cccc(OCC(=O)N3CCN(c4ccc([N+](=O)[O-])cc4)CC3)c2O1", "Potency": "10 µM (active)"},
      {"compound": "CC(C)(C)NCCCOc1ccc(Cl)cc1C(C)(C)C", "Potency": "5.01 µM (active)"},
      {"compound": "O=C(Nc1ccccc1C(=O)NCC1CCCO1)c1ccccc1F", "note": "(stereo not given)", "activity change, negative = inhibition": "2.29%"},
      {"compound": "Oc1ccc(/C=N/Nc2nc(-c3ccccc3F)nc3ccccc23)c(O)c1", "Potency": "11.2 µM (active)"},
      {"compound": "Cc1nc2sc3c(c2c(=O)n1NC(=O)CCl)CCCC3", "activity change, negative = inhibition": "-8.31%"},
      {"compound": "CC1(c2ccccc2)NC(=O)N(CC(=O)Nc2cc(Cl)ccc2N2CCOCC2)C1=O", "note": "(stereo not given)", "activity change, negative = inhibition": "10.1%"},
      {"compound": "O=C1COc2ccc(C(=O)COC(=O)c3ccccc3Cl)cc2N1", "activity change, negative = inhibition": "13.4%"},
      {"compound": "Cc1cccc(OCC(O)Cn2c(=N)n(CCN3CCOCC3)c3ccccc32)c1", "note": "(stereo not given)", "activity change, negative = inhibition": "-11.5%"},
      {"compound": "O=C(Nc1ccc(Cl)cn1)c1cnn2cccnc12", "activity change, negative = inhibition": "10.6%"},
      {"compound": "Clc1ccc(Nc2ncnc3c2nnn3Cc2ccccc2)cc1", "activity change, negative = inhibition": "2.81%"},
      {"compound": "COc1ccc(NC(=O)CNc2cc(S(=O)(=O)N3CCOCC3)ccc2N2CCOCC2)c(OC)c1", "activity change, negative = inhibition": "11%"},
      {"compound": "CN(C)c1ccc(/C=N/Nc2cc(N3CCOCC3)nc(N3CCOCC3)n2)cc1", "Potency": "3.98 µM (active)"},
      {"compound": "Cc1ccc(-c2nn(-c3ccccc3)cc2C(=O)NCCCN2CCCC2=O)cc1", "activity change, negative = inhibition": "1.07%"},
      {"compound": "COCOc1cc(O)c(C(=O)/C=C/c2ccc(OCOC)c(OCOC)c2)c(OCOC)c1", "Potency": "7.94 µM (active)"},
      {"compound": "CCn1ccnc1CN(C)C(=O)c1cc(COc2ccc(-n3cncn3)cc2)on1", "activity change, negative = inhibition": "-21%"},
      {"compound": "CN1CCc2ccccc2C1Cc1ccccc1NC(=O)c1sc2ccccc2c1Cl", "note": "(stereo not given)", "Potency": "14.1 µM (active)"},
      {"compound": "O=C(COC(=O)c1c(Cl)cccc1Cl)Nc1cccc(S(=O)(=O)NC2=NCCCCC2)c1", "activity change, negative = inhibition": "-2.28%"},
      {"compound": "CCCCNC(=O)CSc1nc2n[nH]c(C)c2c(=N)n1-c1cccc(Cl)c1C", "Potency": "15.8 µM (active)"},
      {"compound": "CCN(CC)S(=O)(=O)c1ccc2nc(CSc3nnnn3-c3ccc(O)cc3)[nH]c2c1", "activity change, negative = inhibition": "-16.9%"},
      {"compound": "Nc1nc(-c2ccccc2)cc(-c2ccccc2)n1", "Potency": "10 µM (active)"},
      {"compound": "COc1cc(OC)cc(C(=O)NCC(=O)OCc2csc(-c3ccccc3)n2)c1", "activity change, negative = inhibition": "-13.4%"},
      {"compound": "Cc1noc(C)c1S(=O)(=O)N1CCCC(C(=O)Nc2nccs2)C1", "note": "(stereo not given)", "activity change, negative = inhibition": "0.314%"},
      {"compound": "CN(CC(=O)NC(=O)Nc1ccccc1F)Cc1ccccc1", "activity change, negative = inhibition": "-23.3%"}
    ]}
  ]
}
